Assay results from PubChem BioAssay AID1863 (Southern Research Specialized Biocontainment Screening …, 2009).
Where “and” joins values, the source holds several entries; their conditions need not be identical. Equal values may be shown once. The campaign covered roughly 300,000 compounds. About 480 (0.16%) were called active.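 The calls were made as follows: active = inhibition over 29.93%, a cutoff 3 SD above the screen mean, later confirmed by dose response; inconclusive = inhibition over 29.93% but no dose response follow-up; inactive = inhibition at most 29.93% or unconfirmed.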 These entries were drawn from the full list. Measured potencies and affinities stand elsewhere.

Assay: PhoP-dependent GFP reporter repression – Salmonella Typhimurium, primary screen (AID 1863);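 also: 0% = low Mg2+ inducing control and 100% = high Mg2+ repressing control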
Details: S. Typhimurium PhoP-regulated promoter GFP reporter, 4 h; at 50 µM; hits give high values

inhibition, inactive:
COc1ccc(-c2cc(C(=O)OCC(=O)NC(C)C)c3ccccc3n2)cc1 6.33%
COCCN(C(=O)COC(=O)c1ccc2c(c1)OCCO2)c1c(N)n(Cc2ccccc2)c(=O)[nH]c1=O 0.22%
CCOC(=O)C1CCCN(C(=O)c2ccc(-c3ccc([N+](=O)[O-])cc3)o2)C1 (stereo unspecified) 3.02%
CSc1ncccc1C(=O)Nc1nc2ccc(Oc3ccccc3)cc2s1 -15.8%
Cc1ccc2nc(N(CCCN(C)C)C(=O)CCc3ccccc3)sc2c1 -4.17%
CN(C)CCCN(C(=O)CCc1ccccc1)c1nc2ccc(Br)cc2s1 10.9%
C=CCN1CCN(C(=O)c2oc3ccccc3c2C)CC1 -3.66%
Cc1ccc(NC2CCCN(C(=O)c3cn(C)c4ccccc34)C2)cc1C (stereo unspecified) 0.88%
CCCCC(=O)NC(c1cccs1)c1cc(Cl)c2cccnc2c1O (stereo unspecified) -0.21%
CC(C)C(=O)NC(c1cccs1)c1cc([N+](=O)[O-])c2cccnc2c1O (stereo unspecified) 2.63%
CCCC(=O)NC(c1cccs1)c1cc(Cl)c2cccnc2c1O (stereo unspecified) -5.84%
CC(C)C(=O)NC(c1ccccc1)c1cc([N+](=O)[O-])c2cccnc2c1O (stereo unspecified) -2.27%
CC(=O)NC(c1ccc2ccccc2c1)c1ccc2cccnc2c1O (stereo unspecified) 56.5%
CC(=O)NC(c1ccccc1)c1cc([N+](=O)[O-])c2cccnc2c1O (stereo unspecified) 4.87%
COc1cccc(C(NC(C)=O)c2ccc3cccnc3c2O)c1 (stereo unspecified) 9.73%
Cc1ccc(C(NC(=O)C(C)C)c2cc([N+](=O)[O-])c3cccnc3c2O)cc1 (stereo unspecified) 9.47%
COc1cccc2cc(CC(=O)c3cc(C)ccc3C)c(=O)oc12 -3.13%
CCOc1ccc(NC(=O)CN(C)C(=O)c2ccc3nc(CC)c(CC)nc3c2)cc1OCC -9.1%
CC(C)C[C@H](NC(=O)c1nc[nH]c1C(=O)NCCCCCNC(=O)OC(C)(C)C)C(=O)OCc1ccccc1 -4.74%
Cc1ccc(S(=O)(=O)N2CCN(C(=O)CC(C)C)CC2)cc1 3.71%
Cc1ccc(NC(=O)Nc2ccon2)cc1Cl 0.2%
Clc1ccccc1CONc1ncnc2nonc12 -2.15%
CCC(C)(C)NC(=O)Cc1ccc(OC)c(OC)c1 -10.6%
O=Cc1c(F)cccc1N1CCCC1 8.32%
Cc1cccc(NC(=O)CC2(CC(=O)O)CCCC2)c1 -1.98%
Cc1ccc(C2N(c3ccc(Cl)cc3)C(=O)N3CCCN23)cc1 (stereo unspecified) -0.36%
CCOC(=O)COc1cc([N+](=O)[O-])cc2cccnc12 1.41%
O=[N+]([O-])c1cc2cccnc2c2ncccc12 -10.2%
CN(C)[C@@H]1C(=O)C(C(=O)NCN2CCCC2)=C(O)[C@@]2(O)C(=O)C3=C(O)c4c(O)cccc4[C@@](C)(O)C3CC12 (stereo partly specified) 1.32%
O=C1C(Oc2ccc(Cl)cc2)C(c2ccc3c(c2)OCO3)N1CC1CCCO1 (stereo unspecified) -1.66%
COc1ccc(-c2cc(C(F)(F)F)n3nc(C(=O)N4CCN5CCCC5C4)cc3n2)cc1OC (stereo unspecified) 8.34%
CN1C(=O)[C@@H]2[C@H](C1=O)[C@@H]1C(=O)Nc3ccccc3C(=O)N1[C@@H]2c1ccc(F)cc1 6.12%
CC1Cc2ccccc2N1C(=O)CSc1nnnn1-c1ccc2c(c1)OCCO2 (stereo unspecified) 4.49%
C#CCOCCOCCOCCNc1nc(N2CCN(C(=O)CCCCCCCCCCNC(=O)[C@H](CCCCN)n3cc(C)nn3)CC2)nc(N2CCN(C(=O)CCCCCCCCCCNC(=O)[C@H](CCCN=C(N)N)n3cc(C[C@@H](C)CC)nn3)CC2)n1 23.8%
C#CCOCCOCCOCCNc1nc(N2CCN(C(=O)CCCCCCCCCCNC(=O)[C@H](CCCCN)n3cc(CCO)nn3)CC2)nc(N2CCN(C(=O)CCCCCCCCCCNC(=O)[C@H](CCCN=C(N)N)n3cc(C[C@@H](C)CC)nn3)CC2)n1 25.8%
C#CCOCCOCCOCCNc1nc(N2CCN(C(=O)CCCCCCCCCCNC(=O)[C@H](CCCCN)n3cc(CCCC(=O)O)nn3)CC2)nc(N2CCN(C(=O)CCCCCCCCCCNC(=O)[C@H](CCCN=C(N)N)n3cc(C[C@@H](C)CC)nn3)CC2)n1 -5.84%
C#CCOCCOCCOCCNc1nc(N2CCN(C(=O)CCCCCCCCCCNC(=O)[C@H](CCCCN)n3cc(C[C@@H](C)CC)nn3)CC2)nc(N2CCN(C(=O)CCCCCCCCCCNC(=O)[C@H](CCCCN)n3cc(C[C@@H](C)CC)nn3)CC2)n1 20.6%
Cc1cc(C)cc(NC(=O)CN(C)S(=O)(=O)c2cccc3nsnc23)c1 -9.89%
CC(C)CCNC(=O)NC(=O)COC(=O)CCN=C1NS(=O)(=O)c2ccccc21 -10.2%
COC(=O)CCC(=O)N1CN2CN(C(=O)CCC(=O)OC)CC([N+](=O)[O-])(C2)C1 -5.21%
c1ccc(Nc2nn[nH]n2)cc1 -21.5%
CCC(=O)O[C@@H]1CC(=O)O[C@H](C)CC=CC=C[C@@H](O)[C@H](C)C[C@H](CC=O)[C@H](O[C@H]2O[C@H](C)[C@@H](O[C@H]3C[C@@](C)(O)[C@@H](OC(=O)CC)[C@H](C)O3)[C@H](N(C)C)[C@H]2O)[C@H]1OC -22.5%
CC[C@H]1OC(=O)[C@H](C)[C@@H](O[C@H]2C[C@@](C)(OC)[C@@H](O)[C@H](C)O2)[C@H](C)[C@@H](O[C@@H]2O[C@H](C)C[C@H](N(C)C)[C@H]2O)[C@](C)(OC)C[C@@H](C)C(=O)[C@H](C)[C@@H](O)[C@]1(C)O -8.63% and -8.23%
CC1CCCN(C(=O)c2ccc(S(=O)(=O)Nc3ccccc3Cl)cc2)C1 (stereo unspecified) 3.82%
Cc1ccc(CN2C(=O)CCC2C(=O)NCCN2CCN(c3cccc(Cl)c3)CC2)cc1 (stereo unspecified) -4.51%
CCOCCCNC(=O)c1ccc2c(c1)ncn2-c1ccc(C)cc1C -8.15%
